Structures are written as SMILES. Where “and” joins values, the source holds several entries; their conditions need not be identical. Identical values can stand only once. About 160 (1%) of roughly 16,000 compounds were called active. Not shown: some 8% with an inconclusive outcome. The list comes from a sample in which actives are over-represented; it also holds similar structures and randomly drawn compounds. Unmarked numbers belong to inactive results. The call rests on the fitted dose curve; in most records, active means well fitted activation curve with a large enough effect; inconclusive means small, poorly fitted or top-dose-only effect; inactive means no such curve, though single readings can be large or run the other way.
On the % scale 0 is the no-effect control and ±100 the full control effect; potency means the concentration at half of the fitted maximal effect.

In this test the target is Rap guanine nucleotide exchange factor 3 (Homo sapiens) (UniProt O95398). As to the kind of experiment: Validation qHTS for agonist of cAMP-regulated guanine nucleotide exchange factor 3 (EPAC1). Further: nearly all actives have a fitted effect of over 70% in size. Particulars: EPAC1 Rap1b BODIPY-GDP exchange, fluorescence; max response: hits give high values, percent of cAMP control response. The text has this: Assay Provider (PI): Xiaodong Cheng Ph.D.
Chain of Rap guanine nucleotide exchange factor 3 (Homo sapiens) (O95398 whole entry, looked up): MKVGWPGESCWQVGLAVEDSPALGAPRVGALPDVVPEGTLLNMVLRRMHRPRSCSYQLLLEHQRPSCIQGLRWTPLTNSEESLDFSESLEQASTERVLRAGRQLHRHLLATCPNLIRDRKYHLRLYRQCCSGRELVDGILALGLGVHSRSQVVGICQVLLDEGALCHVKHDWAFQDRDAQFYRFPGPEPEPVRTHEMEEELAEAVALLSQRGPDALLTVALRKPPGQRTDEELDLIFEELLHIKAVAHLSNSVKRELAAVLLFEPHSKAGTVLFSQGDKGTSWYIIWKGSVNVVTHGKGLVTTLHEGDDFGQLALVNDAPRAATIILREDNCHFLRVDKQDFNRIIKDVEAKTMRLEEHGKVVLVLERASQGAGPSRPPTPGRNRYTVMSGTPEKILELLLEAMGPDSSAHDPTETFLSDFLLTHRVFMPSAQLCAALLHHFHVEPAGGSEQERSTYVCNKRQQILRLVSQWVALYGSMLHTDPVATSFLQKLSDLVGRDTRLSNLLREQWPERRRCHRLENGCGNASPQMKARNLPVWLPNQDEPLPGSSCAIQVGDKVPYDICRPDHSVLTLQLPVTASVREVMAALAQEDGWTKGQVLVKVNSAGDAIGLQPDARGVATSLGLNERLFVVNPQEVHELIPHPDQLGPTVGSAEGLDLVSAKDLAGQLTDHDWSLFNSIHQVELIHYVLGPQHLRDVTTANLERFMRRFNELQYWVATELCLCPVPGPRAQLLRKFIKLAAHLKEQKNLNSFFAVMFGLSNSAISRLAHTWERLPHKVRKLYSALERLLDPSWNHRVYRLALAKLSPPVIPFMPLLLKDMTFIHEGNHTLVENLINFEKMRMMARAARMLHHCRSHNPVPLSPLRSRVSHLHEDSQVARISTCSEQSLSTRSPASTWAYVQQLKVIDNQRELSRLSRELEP
The University of Texas Medical Branch, […], TX
In multi-cellular eukaryotic organisms, the effects of cAMP are transduced by two ubiquitously-expressed intracellular cAMP receptors, the classic protein kinase A/cAMP-dependent protein kinase (PKA/cAPK) and the more recently discovered exchange protein directly activated by cAMP/cAMP-regulated guanine nucleotide exchange factor (EPAC/cAMP-GEF). Both PKA and EPAC are ubiquitously expressed in all tissues, and an increase in intracellular cAMP levels will lead to the activation of both PKA and EPAC. Therefore, careful dissections of the individual role and relative contribution of EPAC and PKA within the overall cAMP signaling in various model systems are critical for further elucidating the mechanism of cAMP signaling. To date no EPAC-specific antagonists and agonist, as well as isoform-specific agonists have been reported, and developing EPAC-specific pharmacological probes to determine the physiological functions that EPAC play in the overall cAMP-mediated signaling remains a major challenge within the research field. Furthermore, identified regulators of EPAC may lead to new mechanism-based therapeutic strategies specifically targeting the EPAC / cAMP-signaling components as EPAC has been implicated to play important roles in major human pathological conditions such as diabetes, heart disease, and cancer.
This qHTS will be used to screen the Molecular Libraries Small Molecule Repository (MLSMR) as a concentration-titration series using the NCGC unique quantitative screening (qHTS) platform to find activators for EPAC1. In addition, this assay will also be used as a counterscreen for the EPAC2 qHTS. This fluorescent based assay is developed and validated for EPAC1 that measures exchange using EPAC effector Rap1 complex with BODIPY-GDP, a GDP analog with a tethered fluorophores. Activators are identified by monitoring the change in fluorescence signal as the exchanged free BODIPY-GDP has a reduced fluorescence compared to Rap1-bound BODIPY-GDP. Increase in signal (activation) is the desired outcome for the EPAC1 agonist while no activity in this assay is desired for the EPAC2 agonist counterscreen.
[1] de Rooij, J., Zwartkruis, F. J., Verheijen, M. H., Cool, R. H., Nijman, S. M., Wittinghofer, A., and Bos, J.L. (1998) Nature 396, 474-477.
Briefly, three uL of reagents (100 nM EPAC1, 250 nM RAP1B-BODIPY-GDP, 50 uM GDP) were dispensed into a 1536-well Greiner black solid-bottom medium binding assay plate. Controls and test compounds (23 nL) were transferred to the plate via a Kalypsys pin tool equipped with a 1536-pin array. The plates were centrifuged at 1,000 rpm for 15 seconds followed by 5 minute incubation at room temperature. The assay plates were read at 5 minute intervals for 30 minutes in the ViewLux plate reader using 480nm excitation and 540nm emission filters. The results were normalized to the agonist positive control of 6.5 mM cAMP.
Background: Quantitative high-throughput screening tests each substance at several concentrations.
On to `COc1cc2c(cc1OC)CC(=O)N(CCCN(C)C[C@H]1Cc3cc(OC)c(OC)cc31)CC2`, for which the max response was 1.48%.
The same measure, in the same setting: as for `Clc1ccccc1-c1cc(NCCN2CCOCC2)ncn1`, the figure is -6.13%; as for `CCC1CN(CCNC(=O)c2ccsc2)Cc2cc(OC)ccc2O1` (centres undefined), 4.39%; as for `COCCn1c(=O)c(-c2cc(F)cc(F)c2)nc2cncnc21`, -6.52%.
The same measure, in the same setting: in the case of `C=C1C(=O)C23C(O)C1CCC2[C@]12COC3(O)C(O)C1C(C)(C)CC[C@H]2O` (some centres undefined) it was -116%.
For `Nc1ccc2c3c(cccc13)C(=O)NC2=O`, the Potency was 7.08 µM (active).
Turning to `CCc1nc2cc(C(=O)NCC3CCS(=O)(=O)C3)cc(NC(=O)c3ccccc3OC)c2n1C` (centres undefined), the max response is -13.5%.
On the same count and under the same terms, as for `O=C(C[n+]1cc(Br)cc2ccccc21)c1ccc(F)cc1`, the figure is 6.56%; as for `COc1ccccc1CNc1cc(-c2ccccc2CN(C)C)ncn1`, -35.4%.
Same read-out and setting: in the case of `CNc1nc(-c2ccccc2OC)nc2ccccc12` it was 24.4%; in that of `CN(C)C(=O)[C@@H]1C[C@@H](Sc2nc3ccccc3[nH]2)CN1Cc1ccc(Cl)cc1`, 0.834%; in that of `NC(=O)c1sc(-c2ccsc2)cc1N`, -9.78%.
On the same count and under the same terms, as for `O=C1CCN(CCc2ccccc2)CCN1CCOc1ccccc1`, the figure is 21.5%; as for `COCCNc1ccnc(-c2cccc(NS(C)(=O)=O)c2)n1`, -9.71%.
Consider `Cc1ccc(C(=O)Nc2cccc(-c3nc(CNC(=O)c4ccccc4-n4cccn4)c(C)o3)c2)s1`, for which the max response was -3.18%.
On the same count and under the same terms, in the case of `O=C(Nc1ccccc1)N[C@H]1C[C@H](C(=O)O)Nc2cc(Cl)cc(Cl)c21` it was 1.49%.
On the same count and under the same terms, as for `COCCNc1ncnc2ccc(-c3cccnc3)cc12`, the figure is -29.2%; as for `Cc1csc(-c2coc3cc(O[C@@H]4O[C@H](CO)[C@@H](O)[C@@H](O)[C@H]4O)ccc3c2=O)n1`, -1.66%; as for `C=C1C(=CC=C2CCC[C@]3(C)[C@@H]([C@H](C)C=C[C@H](C)C(C)C)CC[C@@H]23)C[C@@H](O)C[C@@H]1O`, -167%.
Same read-out and setting: in the case of `CC(C)NC(=O)N1CCC2(CC1)CCN(C(=O)c1cccn1C)CC2` it was -49.6%.
For `COc1cc2[nH]c(C)c(CCN3CCN(c4ccccc4)CC3)c2cc1OC`, the max response was 5.71%.
Same read-out and setting: in the case of `Cc1[nH]c2c(C(=O)NCC3Cc4cccc(-c5cccnc5)c4O3)cccc2c1C` (centres undefined) it was 19.3%.
On the same count and under the same terms, as for `N#C/C(=C\c1ccc(O)c(O)c1)C(N)=O`, the figure is -9.7% and -17.1%; as for `O=c1c(-c2cc(F)cc(F)c2)nc2cnc(Oc3ccccc3)nc2n1C[C@H]1CCCO1`, -26.8%.
On the same count and under the same terms, as for `Cc1cnc(C(=O)N2CCOc3ccc(CN4CCCC(C(=O)c5cccnc5)C4)cc3C2)[nH]1` (centres undefined), the figure is -8.53%; as for `COc1ccc(CCNc2ncnc3sc(C(=O)N4CCCC4)c(C)c23)cc1OC`, -3.63%; as for `O=c1[nH]c(=O)c2nc3ccccc3nc2[nH]1`, -1.62% and 3.86%.
Take `CCOC(=O)Cc1cccc(-c2cc(CCCCCCc3ccc(O[C@H]4O[C@H](COC(C)=O)[C@@H](OC(C)=O)[C@H](OC(C)=O)[C@@H]4OC(C)=O)c(-c4cccc(CC(=O)OCC)c4)c3)ccc2O[C@H]2O[C@H](COC(C)=O)[C@@H](OC(C)=O)[C@H](OC(C)=O)[C@@H]2OC(C)=O)c1`: the max response was -9.09%.
Still for that read-out and setting: as for `COc1ccc(CN2CCOc3c(cc(-c4ncc(C(F)(F)F)cc4Cl)cc3OCC3CCCO3)C2)c(O)c1` (centres undefined), the figure is -26%.
Take `O=C(c1cnccn1)N1CCC2(CCN(Cc3cc(C(F)(F)F)cc(C(F)(F)F)c3)CC2)CC1`: the max response was -66.3%.
Same read-out and setting: in the case of `CN(C)c1ccc(CN2CCOc3ccc(CN4CCC(O)(c5cccnc5)CC4)cc3C2)cc1` it was -6.57%.
For `CCCCCCCCCCCCCCCCO`, the max response is -1.51%.
With `CC(=O)N1CCC2(CC1)CCN(c1ccncc1)CC2`, the max response was -44.5%.
Still for that read-out and setting: as for `COc1cc(=O)n2c(c1C(=O)NC(C)c1ccco1)CCN(C(=O)c1cn3ccc(C)cc3n1)CC2` (centres undefined), the figure is -8.43%.
Still for that read-out and setting: as for `COc1ccccc1C(=O)N[C@@H]1c2ccccc2C2(CCN(Cc3nc(C(C)C)cs3)CC2)[C@H]1O`, the figure is 12.9%.
In the case of `COC(=O)[C@@H]1C[C@H](NC(=O)c2ccccc2C(F)(F)F)CN1Cc1cccc(O)c1`, the max response is -10.1%.
As for `CN(Cc1cccc2ncccc12)C(=O)c1cnn(-c2nccc(-c3ccccc3F)n2)c1C1CC1`, the max response is -28.3%.
On to `CC1(C)S[C@@H]2[C@H](N=CN3CCCCCC3)C(=O)N2[C@H]1C(=O)O`, for which the max response is -11.7%.
On the same count and under the same terms, as for `CC(N)=NCc1cccc(CN)c1`, the figure is 8.83% and -11.8%; as for `O=C1NC(CC(=O)N2CCC(n3c(C4CCC4)nc4cccnc43)CC2)c2ccccc21` (centres undefined), 2.72%; as for `O=C(C[n+]1ccncc1)c1ccc2c(c1)CCCC2`, -14.9%.
The same measure, in the same setting: in the case of `O=C(Nc1cccc(F)c1)N1CC2(CCN(C(=O)c3cnccn3)CC2)C1` it was 7.33%; in that of `COc1cccc(Cn2c(=O)cnc3cncnc32)c1`, -1.3%; in that of `O=C(O)/C(=C/c1c(C(=O)O)[nH]c2cc(Cl)cc(Cl)c12)c1ccccc1`, -0.525%.
In the case of `COc1ccccc1-c1nc(N2CCN(C)CC2)c2ccccc2n1`, the max response is -31.8%.
On the same count and under the same terms, in the case of `O=C(c1csnn1)N1CCC2(CC1)CN(c1ncccn1)C2` it was 26.8%; in that of `COc1cc(=O)n2c(c1C(=O)N(C)Cc1nccs1)CCN(Cc1ccc(Cl)cc1)CC2`, -7.19%; in that of `COc1ccc(/C=C2\NC(=O)[C@@H]3Cc4ccccc4CN3C2=O)cc1`, 5.8%.
On the same count and under the same terms, as for `CCN(Cc1ccncc1)C(=O)[C@@H](CO)c1ccccc1`, the figure is 7.04%.
Regarding `Cc1cc2nc3c(=O)[nH]c(=O)nc-3n(C[C@H](O)[C@H](O)[C@H](O)CO)c2cc1C`, the Potency is 100 µM (active).
With `Cc1cccc(CN2Cc3cccc4c3[C@H](C=CC4)CC2=S)c1`, the max response was 29.3%.
For the molecule `CC(C)C(=O)NC(C)c1nnc2n1CCN(Cc1cccc3ncccc13)CC2` (centres undefined), the max response is -0.781%.
The same measure, in the same setting: as for `CN1CC(O)c2cc(N=NC(N)=O)c(O)cc21` (centres undefined), the figure is -6.9%; as for `O=C(O)C1CCN(c2ncnc3ccc(-c4ccccc4C(F)(F)F)cc23)CC1`, -7.12%; as for `CN(C)c1ccc(/C=c2\[nH]c(=O)/c(=C/c3ccc(N(C)C)cc3)[nH]c2=O)cc1`, 8.62%.
Same read-out and setting: in the case of `O=C(O)C(O)[C@@](O)(Cc1ccc(O)cc1)C(=O)O` (some centres undefined) it was 6.44%.
The same measure, in the same setting: as for `COCCn1c(=O)c(-c2cccs2)nc2cnc(N3CCN(C)CC3)nc21`, the figure is 9.88%; as for `C[C@@H]1CN(Cc2ccc3c(c2)CN(Cc2ccc(Oc4ncccn4)cc2)CCO3)C[C@H](C)O1`, -1.6%.
On to `CS(=O)(=O)N1CCC[C@@]2(CCN(c3ccncc3)C2)C1`, for which the max response is -34%.
On the same count and under the same terms, in the case of `O=C(O)CCC(=O)O` it was -16.2%; in that of `O=C(c1csnn1)N1CCC[C@@]2(CCN(c3cccc(-c4ccccc4)c3)C2)C1`, -63.8%.
The same measure, in the same setting: in the case of `Cc1c(C(=O)NCC2CCCN(C)C2)cnn1-c1nccc(-c2ccco2)n1` (centres undefined) it was -6.37%; in that of `CN1CC[C@H](c2c(O)cc(O)c3c(=O)cc(-c4ccccc4Cl)oc23)[C@H](O)C1`, -89%; in that of `Oc1ccc2c(c1)OCC1c3cc4c(cc3OC21)OCO4` (centres undefined), 5.11%.

The values are drawn from PubChem BioAssay AID1645883 (National Center for Advancing Translational Sciences (NCATS), 2021).
